LRH-1 inv ag – suppresses constitutive activity of human LRH-1; 0.13% of 360,000 active; inhibition, % at 3.6 µM; AID 602396; HEK293T StAR-luciferase reporter, LRH-1 transfected, 24 h;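 active = inhibition above the mean inhibition of all tested compounds plus 3 SD, cut at about 73% in these data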;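 note: 0% = DMSO wells and 100% = reporter-only cells lacking LRH-1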
NCOA2 inhibitor – inhibits human steroid receptor coactivator 2; HEK293 GAL4-SRC2 luciferase reporter, luminescence; inhibition, % at 9 µM; 0.17% of 370,000 active;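 active = inhibition above the mean inhibition of all tested compounds plus 3 SD, set per campaign, cut at about 52% in these data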;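 note: 0% = DMSO treated cells and 100% = cells given Gossypol at 36 µM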
SRC1 inh – inhibitors of human steroid receptor coactivator 1 (SRC1); HEK293 GAL4-SRC1 luciferase reporter, luminescence; AID 588354; Q15788; 0.12% of 360,000 active; inhibition, % at 3.6 µM;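 active = inhibition above the campaign mean plus 3 SD, with each screening campaign given its own cutoff, cut at about 60% in these data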;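 note: 0% = DMSO treated cells and 100% = gossypol at 36 µM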
Gli-Sufu antag – Gli-Sufu pathway antagonism | Sufu-KO-LIGHT fibroblasts, Gli luciferase reporter luminescence | inhibition, % at 5 µM | 0.74% of 340,000 active | AID 588413;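 active = inhibition above about 55%, limit read from the data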;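 note: 0% = DMSO-treated cells and 100% = wells with medium but no cells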
COUP-TFII inh – NR2F2 (human) inhibition, primary screen. P24468. HEK293T NGFI-A luciferase reporter, luminescence. inhibition, % at 8.6 µM. 0.7% of 370,000 active. AID 686940;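 active = inhibition above a per-plate cutoff, mean inhibition of test wells between control levels plus 3 SD, cut at about 38% in these data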;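 note: cells cotransfected with COUP-TFII expression vector driving the NGFI-A reporter; 0% = median of COUP-TF2 test wells and 100% = reporter-only cells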
Target sequence (P24468 whole entry, looked up): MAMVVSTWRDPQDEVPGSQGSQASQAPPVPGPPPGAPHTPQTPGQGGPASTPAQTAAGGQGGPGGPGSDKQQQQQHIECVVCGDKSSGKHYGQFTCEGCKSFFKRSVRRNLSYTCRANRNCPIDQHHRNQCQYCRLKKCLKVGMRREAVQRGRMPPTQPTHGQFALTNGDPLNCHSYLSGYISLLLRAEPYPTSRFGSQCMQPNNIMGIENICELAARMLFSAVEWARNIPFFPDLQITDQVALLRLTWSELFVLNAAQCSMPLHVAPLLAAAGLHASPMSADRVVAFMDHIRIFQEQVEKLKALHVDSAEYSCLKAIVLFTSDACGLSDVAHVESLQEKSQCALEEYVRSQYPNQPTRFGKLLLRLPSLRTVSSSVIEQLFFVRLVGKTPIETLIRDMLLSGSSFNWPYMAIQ
SRC3 inh – human NCOA3 inhibition. 0.17% of 360,000 active. HEK293 GAL4-SRC3 luciferase reporter, luminescence. Q9Y6Q9. inhibition, % at 3.6 µM;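 active = inhibition above a per-campaign cutoff, the mean of all compounds plus 3 SD, cut at about 60% in these data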;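 note: 0% = DMSO-treated cells and 100% = gossypol-treated cells at 36 µM; higher means less SRC3-driven luciferase light from the GAL4 reporter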
Gli-Sufu confirm – Gli-SUFU antagonism confirmation, single concentration | 40% of 2,500 active | inhibition, % at 5 µM | shares compounds with Gli-Sufu antag | Sufu-KO-LIGHT cells, Gli luciferase reporter, luminescence | AID 602428;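 active = mean inhibition at 5 µM reaching about 45%, limit read from the data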;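 note: plate controls were DMSO-treated cells for no effect and wells lacking cells for full effect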
SufuKO cytotox – cytotoxicity counter-screen for Gli-SUFU antagonists | shares compounds with Gli-Sufu antag | Sufu-KO-LIGHT cells cytotoxicity, ATP luminescence | 32% of 2,500 active | cytotoxicity, % at 5 µM;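 active = mean cytotoxicity at 5 µM above about 25%, limit read from the data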;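 note: cells exposed to compound overnight for roughly 16 to 18 hours; plate controls were DMSO wells with cells for no effect and medium without cells for full effect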
Wnt3a counter – Wnt3a reporter inhibition counter-screen; inhibition, % at 6.25 µM; 20% of 2,500 active; AID 651995; shares compounds with Gli-Sufu antag; Wnt-LIGHT cells, Wnt3a-driven luciferase reporter, luminescence;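 active = mean inhibition above about 25%, limit read from the data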
VP16 Luc counter – VP16 inhibition counter-screen for COUP-TFII. inhibition, % at 8.5 µM. HEK293 Gal4-VP16 luciferase reporter, luminescence. shares compounds with COUP-TFII inh. 25% of 2,500 active. AID 687007; in the data active = inhibition above about 13%
COUP-TFII conf – COUP-TFII (NR2F2) inhibition, confirmation assay; shares compounds with COUP-TFII inh; HEK293 NGFI-A luciferase reporter, luminescence; inhibition, % at 8.5 µM; 45% of 2,500 active;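 active = mean inhibition over three repeats above a set limit taken from the earlier primary screen, cut at about 38% in these data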;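 note: 100% = cells given the luciferase reporter alone without the COUP-TF2 vector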
* = called active by the depositor; . = not tested or not shown. In the library only some 1.3% were active in any assay of this set; here they are far more common.

SMILES | LRH-1 inv ag | NCOA2 inhibitor | SRC1 inh | Gli-Sufu antag | COUP-TFII inh | SRC3 inh | Gli-Sufu confirm | SufuKO cytotox | Wnt3a counter | VP16 Luc counter | COUP-TFII conf
Cc1ccc(C#N)c(SCc2nnc(-c3ccc(Cl)cc3)o2)n1 | 72.0 | 54.5* | 68.5* | 75.0* | 77.2* | 75.0* | 87.5* | 60.2* | 99.5* | 45.4* | 89.5*
O=C(NC(Nc1nc2ccc([N+](=O)[O-])cc2s1)(C(F)(F)F)C(F)(F)F)c1cccnc1 | 91.4* | -28.9 | 69.1* | 84.2* | 76.6* | 77.6* | 87.0* | 35.5* | 81.3* | 6.7 | 70.2*
Fc1ccc2[nH]c3c(N4CCc5ccccc5C4)ncnc3c2c1 | 16.5 | 8.1 | 19.2 | 77.2* | 74.2* | 31.8 | 79.4* | 34.3* | 9.4 | -8.0 | 70.1*
O=[N+]([O-])c1ccc(CN2CCOCCOCCN(Cc3ccc([N+](=O)[O-])cc3)CCOCC2)cc1 | 35.1 | . | 9.9 | 23.0 | . | 4.8 | . | . | . | . | .
O=C(CSc1nnc(Cn2nnc3ccccc32)o1)N(Cc1ccc(Cl)cc1)c1ccccc1 | 20.4 | 18.1 | 25.1 | 64.1* | 71.7* | 33.7 | 63.2* | 29.4* | 11.0 | 3.5 | 67.0*
O=C(CNS(=O)(=O)c1ccccc1)N1CCN(c2ncccn2)CC1 | . | -11.3 | . | . | 19.1 | . | . | . | . | . | .
O=C(CSc1n[nH]c(=O)n1-c1ccccc1)N1CCOCC1 | 0.2 | -13.0 | -7.2 | 53.0 | 9.1 | 8.8 | 22.3 | 11.2 | 14.8 | . | .
O=C(Nc1c(F)cccc1F)c1cnc(N2CCN(c3ccccn3)CC2)c2ccccc12 | 45.8 | 1.3 | 14.6 | 10.9 | 29.2 | 31.5 | . | . | . | . | .
OCC1OC(n2ccc3c(NO)ncnc32)C(O)C1O (stereo not drawn) | 98.2* | 41.4 | 68.9* | 75.0* | 47.4* | 84.8* | 60.0* | 53.6* | 69.4* | 27.4* | 28.0
O=C(COc1ccccc1)Nc1nnc(S(=O)(=O)N2CCCCC2)s1 | -5.1 | -5.0 | -8.9 | 51.5 | 5.4 | -19.8 | 12.2 | 21.4 | -15.5 | . | .
COC(=O)C1=C(C)N(Cc2ccccc2C(F)(F)F)C(=NCC2CC2)NC1c1cccc(F)c1 (stereo not drawn) | . | -0.6 | . | . | 0.1 | . | . | . | . | . | .
Cc1csc2ncnc(NCCc3ccccn3)c12 | 33.6 | 8.4 | 30.5 | 67.2* | 67.8* | 9.4 | 57.4* | 28.8* | 26.8* | 1.9 | 48.2*
Cc1nc2cc(N3CCN(C)CC3)c(NC(=O)Cc3ccccc3)cc2c(=O)n1Cc1ccccc1 | 20.5 | 46.1 | 28.6 | 54.0 | 48.8* | 44.8 | 49.1* | 9.6 | -13.9 | -0.7 | 15.3
CCC(C)N(C(=O)CSc1nc(C)c(C)c(C)c1C#N)C1CCS(=O)(=O)C1 (stereo not drawn) | 28.2 | 0.0 | 12.7 | 54.0 | 2.1 | 26.5 | 11.3 | 6.5 | -22.9 | . | .
C=CC[C@]12C[C@@]3(O[C@H](c4ccccn4)N=C3C[C@H](c3ccc(OC)cc3)[C@H]1C)N(C1CCN(Cc3ccccc3)CC1)C2=O | . | 9.0 | . | . | -10.2 | . | . | . | . | . | .
Cc1cc(/C=C2\SC(=O)N(C)C2=O)c(C)n1-c1ccc(S(N)(=O)=O)cc1 | -15.2 | -20.1 | -9.8 | -4.2 | -13.3 | -19.7 | . | . | . | . | .
COC(=O)C1=C(C)N(C)C(=NCc2ccc(OC)cc2)NC1c1ccc(C(F)(F)F)cc1 (stereo not drawn) | . | -13.8 | . | . | 0.4 | . | . | . | . | . | .
CNC(=S)/N=C/NOCc1ccc(Cl)cc1Cl | 7.6 | 22.8 | 2.1 | 52.0 | 36.0 | 11.6 | 30.5 | -9.3 | -9.3 | . | .
Cn1nc(C(C)(C)C)cc1C(=O)NCc1cc(F)cc2c1OCOC2 | 38.0 | 26.6 | -1.3 | 58.4* | 63.3* | 26.1 | 69.7* | 26.4* | 36.9* | 6.0 | 60.7*
COc1ccc(NS(=O)(=O)c2ccc(N3CCOCC3)c(N)c2)cc1 | 26.0 | 23.8 | 3.5 | 61.8* | 47.9* | 16.1 | 61.4* | 26.3* | 28.0* | -9.4 | 33.5
O=C(OC(c1ccccc1)c1nccc2ccccc12)c1ccccc1 (stereo not drawn) | 75.6* | 61.3* | 67.4* | 64.6* | 80.6* | 70.4* | 78.7* | 28.1* | 91.6* | 53.4* | 86.8*
CCCCNC(=O)NS(=O)(=O)c1ccc(NC(=O)CSc2nnc(-c3ccc(Cl)cc3)n2N)cc1 | . | 3.2 | . | . | 6.0 | . | . | . | . | . | .
CC(C)OCCCNc1ncnc2c1[nH]c1ccccc12 | 13.0 | 4.1 | 5.1 | 63.7* | 65.9* | 6.9 | 59.1* | 39.8* | -31.1 | -33.8 | 37.2
C[C@H](CO)N1C[C@H](C)[C@H](CN(C)Cc2cccc(F)c2)Oc2ncc(C3=CCCC3)cc2C1=O | . | 6.1 | . | . | 22.3 | . | . | . | . | . | .
COc1cc(CCC(=O)Nc2ccc(C)c(S(=O)(=O)N3CCCCCC3)c2)cc(OC)c1OC | 27.7 | 28.6 | 0.5 | 51.1 | 53.6* | 13.0 | 30.2 | 4.2 | -8.2 | 1.4 | 25.4
SMILES | LRH-1 inv ag | NCOA2 inhibitor | SRC1 inh | Gli-Sufu antag | COUP-TFII inh | SRC3 inh | Gli-Sufu confirm | SufuKO cytotox | Wnt3a counter | VP16 Luc counter | COUP-TFII conf
Cc1cc(C)c(C#N)c(SCc2nnc(-c3ccccc3)o2)n1 | 86.9* | 66.9* | 79.9* | 70.0* | 81.3* | 79.1* | 82.7* | 34.7* | 96.2* | 56.8* | 91.8*
COc1ccc(-n2ncc3c(N(C)C4CCCCC4)ncnc32)cc1 | 78.9* | 63.2* | 79.5* | 60.3* | 88.5* | 78.5* | 79.6* | 77.5* | 99.0* | 74.5* | 94.2*
COc1cccc(COc2cc3ccccc3nc2C)c1 | 27.8 | -8.5 | 3.2 | 52.7 | 58.6* | -2.6 | 58.4* | 30.5* | 15.2 | -62.5 | 41.1*
O=C(CCCc1nc(-c2ccccc2Cl)no1)NC1CCCC1 | 25.6 | 90.4* | 45.0 | 64.3* | 73.5* | 62.5* | 57.2* | -1.3 | 93.0* | -0.3 | 3.0
Cc1ccc(/C=C2/SC(=S)N(CCCC(=O)Nc3ccc(O)cc3)C2=O)cc1 | 41.1 | 84.6* | 42.3 | 62.1* | 70.0* | 36.2 | 67.1* | 26.3* | 35.3* | -78.2 | -12.9
CC(C)NC(=O)N[C@H]1C[C@@H]2O[C@@H](CO)CC[C@@H]2O[C@@H]1CCc1ccc(-c2ccc(F)cc2)cc1 | . | -6.8 | . | . | -13.7 | . | . | . | . | . | .
Cc1nn(C)c(C)c1/C=C/C(=O)c1ccc(Cl)cc1Cl | 33.1 | -11.6 | 9.3 | 63.8* | 47.0* | 22.8 | 63.2* | 22.8 | -5.2 | -9.2 | 38.2*
O=S(=O)(NCC1CCCO1)c1ccc(-c2ccc(S(=O)(=O)NCC3CCCO3)cc2)cc1 (stereo not drawn) | 45.6 | 22.0 | 18.9 | 73.7* | 67.5* | 32.9 | 67.3* | 31.0* | 34.7* | 6.0 | 64.5*
